Assay results from a collection of fitness landscapes (doi:10.1016/j.celrep.2020.107928).
Whole data set: some 81,000 sequences, median “one-hybrid fitness for binding NBS DNA” near -0.1, cut for the highest 2% near 0.36. This is one part of a sample in which the highest values are shown more often than they occur.

B1: Caulobacter ParB omega fusion; a variant is named by its letters at X, in order, B8GW30 (parent)
chain: MESVVVGEPGMSEGRRGLGRGLSALLGEVDAAPAQAPGEQLGGSREAPIEILQRNPDQPRRTFREEDLEDLSNSIREKGVLQPILVRPSPDTAGEYQIVAGERAWRAAQRAGLKTVPIMVRELDDLAVLEIGIIENVQRADLNVLEEALSYKVLMEKFERTQENIAQTIGKSXSHVANXMRLLXLPDEVQSYLVSGELTAXHARAIAAAADPVALAKQIIEGGLSVRETEALARKAPNLSAGKSKGGRPPRVKDTDTQALESDLSSVLGLDVSIDHRGSTGTLTITYATLEQLDDLCNRLTRGI

Variants of: B1
Experiment: one-hybrid fitness for binding NBS DNA (the Noc-binding site; scaled: cognate 1, non-cognate 0); higher = stronger binding
Conditions: with NBS DNA site
In short: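 In E. coli USO, a HIS3 reporter with its site placed 19 bp from the promoter was used to select Caulobacter ParB variants randomised at four specificity codons. Growth lasted 48 hours at 37°C on histidine-free M9 containing 0.1 mM IPTG and 5 mM 3-AT. Fitness was taken as the log change in variant-to-wild-type read ratio from Illumina sequencing of pre- and post-selection plasmids, rescaled between the non-cognate and cognate sites.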

one-hybrid fitness for binding NBS DNA, 0.497:
RRRG

one-hybrid fitness for binding NBS DNA, 0.335:
RCVS

one-hybrid fitness for binding NBS DNA, 0.214:
RRKE

one-hybrid fitness for binding NBS DNA, 0.39:
QRAN

one-hybrid fitness for binding NBS DNA, 0.404:
QRAM

one-hybrid fitness for binding NBS DNA, 0.211:
RKVH

one-hybrid fitness for binding NBS DNA, 0.296:
RRYM
RMVT

one-hybrid fitness for binding NBS DNA, 0.42:
RLAR

one-hybrid fitness for binding NBS DNA, 0.79:
RRKY

one-hybrid fitness for binding NBS DNA, 0.353:
QRFN

one-hybrid fitness for binding NBS DNA, 0.651:
RRRM

one-hybrid fitness for binding NBS DNA, 0.238:
RCKM
RRVN
RSVT

one-hybrid fitness for binding NBS DNA, 0.606:
RMKT

one-hybrid fitness for binding NBS DNA, 0.304:
QWNR

one-hybrid fitness for binding NBS DNA, 0.396:
QLAT

one-hybrid fitness for binding NBS DNA, 0.385:
RAAR
YKDT

one-hybrid fitness for binding NBS DNA, 0.623:
RAKT
RIKT

one-hybrid fitness for binding NBS DNA, 0.484:
RRKF

one-hybrid fitness for binding NBS DNA, 0.29:
RSKY

one-hybrid fitness for binding NBS DNA, 0.332:
QRAE

one-hybrid fitness for binding NBS DNA, 0.289:
QLFT
QRFC

one-hybrid fitness for binding NBS DNA, 0.395:
QSAT

one-hybrid fitness for binding NBS DNA, 0.301:
RRVY

one-hybrid fitness for binding NBS DNA, 0.237:
RAVT

one-hybrid fitness for binding NBS DNA, 0.364:
QCGA

one-hybrid fitness for binding NBS DNA, 0.247:
RLFR

one-hybrid fitness for binding NBS DNA, 0.533:
QCAT

one-hybrid fitness for binding NBS DNA, 0.206:
RRVM
RHFR

one-hybrid fitness for binding NBS DNA, 0.461:
RRKG

one-hybrid fitness for binding NBS DNA, 0.438:
RRKK
RSAR

one-hybrid fitness for binding NBS DNA, 0.384:
RIAR

one-hybrid fitness for binding NBS DNA, 0.249:
QKYA

one-hybrid fitness for binding NBS DNA, 0.256:
QSFS

one-hybrid fitness for binding NBS DNA, 0.291:
QSGA

one-hybrid fitness for binding NBS DNA, 0.321:
RRVH

one-hybrid fitness for binding NBS DNA, 0.512:
YKDR
RFKT

one-hybrid fitness for binding NBS DNA, 0.605:
RRVS

one-hybrid fitness for binding NBS DNA, 0.451:
QCAS

one-hybrid fitness for binding NBS DNA, 0.208:
QSYA
QHGA

one-hybrid fitness for binding NBS DNA, 0.242:
RFAR

one-hybrid fitness for binding NBS DNA, 0.25:
QRAD

one-hybrid fitness for binding NBS DNA, 0.326:
QAFT

one-hybrid fitness for binding NBS DNA, 0.427:
RHAR

one-hybrid fitness for binding NBS DNA, 0.314:
FMPK

one-hybrid fitness for binding NBS DNA, 0.28:
RSFR
QIAT

one-hybrid fitness for binding NBS DNA, 0.412:
QRAQ

one-hybrid fitness for binding NBS DNA, 0.401:
QAAT

one-hybrid fitness for binding NBS DNA, 0.539:
QKRA

one-hybrid fitness for binding NBS DNA, 0.248:
RCKK

one-hybrid fitness for binding NBS DNA, 0.583:
QRAH

one-hybrid fitness for binding NBS DNA, 0.397:
QCFS

one-hybrid fitness for binding NBS DNA, 0.597:
QRFS

one-hybrid fitness for binding NBS DNA, 0.302:
QRAF

one-hybrid fitness for binding NBS DNA, 0.348:
IDNR

one-hybrid fitness for binding NBS DNA, 0.68:
RRKS

one-hybrid fitness for binding NBS DNA, 0.516:
QSRA

one-hybrid fitness for binding NBS DNA, 0.216:
RMKM

one-hybrid fitness for binding NBS DNA, 0.331:
RRYG

one-hybrid fitness for binding NBS DNA, 0.465:
RKKH

one-hybrid fitness for binding NBS DNA, 0.27:
RCKN
RAFR

one-hybrid fitness for binding NBS DNA, 0.41:
QHAT

one-hybrid fitness for binding NBS DNA, 0.243:
RIFR
RIVT

one-hybrid fitness for binding NBS DNA, 0.692:
YKDH

one-hybrid fitness for binding NBS DNA, 0.358:
RISS

one-hybrid fitness for binding NBS DNA, 0.684:
QRAS

one-hybrid fitness for binding NBS DNA, 0.578:
RHKT

one-hybrid fitness for binding NBS DNA, 0.318:
RCKY

one-hybrid fitness for binding NBS DNA, 0.312:
QHFT

one-hybrid fitness for binding NBS DNA, 0.22:
QRFM

one-hybrid fitness for binding NBS DNA, 0.259:
RRKL

one-hybrid fitness for binding NBS DNA, 0.426:
RKVS

one-hybrid fitness for binding NBS DNA, 0.618:
RSKT

one-hybrid fitness for binding NBS DNA, 0.297:
YKDS

one-hybrid fitness for binding NBS DNA, 0.479:
QLRA

one-hybrid fitness for binding NBS DNA, 0.226:
RRKD
QRFQ

one-hybrid fitness for binding NBS DNA, 0.231:
RCRM

one-hybrid fitness for binding NBS DNA, 0.264:
QRAP

one-hybrid fitness for binding NBS DNA, 0.798:
RRKH

one-hybrid fitness for binding NBS DNA, 0.647:
RRKM

one-hybrid fitness for binding NBS DNA, 0.653:
QRGA
RCKT
RKKS

one-hybrid fitness for binding NBS DNA, 0.391:
QRAC

one-hybrid fitness for binding NBS DNA, 0.428:
RRNM

one-hybrid fitness for binding NBS DNA, 0.529:
RCAR

one-hybrid fitness for binding NBS DNA, 0.38:
RKKY

one-hybrid fitness for binding NBS DNA, 0.442:
RRRF

one-hybrid fitness for binding NBS DNA, 0.379:
RRKP

one-hybrid fitness for binding NBS DNA, 0.298:
RRVG

one-hybrid fitness for binding NBS DNA, 0.201:
QRFP

one-hybrid fitness for binding NBS DNA, ≤ 0.2:
QTEQ
PTMF
HNHR
PCGG
TWLL
LKVE
PCRQ
SSRV
HLTD
QIAA
QIYA
QLDA
QLYA
QKFA
QSDA
MCAS
PTRY
CVKD
PVDC
YENN
QHSL
RRDG
RRVD
HRIT
SNQT
TVTC
GVCG
MMPN
MEVE
LLMQ
CKKG
RRDF
RRVP
RRYP
RRYF
TKMW
MWVR
CLAT
TSDV
AMPA
PHPV
QICI
IYNQ
TYVC
YDYM
LLAR
RRVK
RCKF
RRVF
SCIR
RESS
WPIG
WPLC
PERM
SLQG
DCLR
PTRA
RWVV
QMMQ
CVMR
TNHL
ESDR
LVTW
PNSF
LPGR
QLIH
RCNM
RRDM
RCKG
YVLT
LIAF
KLGG
ELRQ
RSSE
GPWL
QLGA
PSYL
ACER
PNTQ
RIAN
RAAN
RHAD
RLAN
FGDR
GIAC
MKIR
FHKW
PVKH
TANL
VPPG
KWAS
RSAH
RPAR
PHEL
IQNS
WRET
AVER
TMML
YKDN
YKYR
YKNT
YKNR
YKYT
PGCP
ARAS
RMPC
IYSS
KREW
VDGI
QVNY
CDAR
CPEM
GLTI
PMWG
RAKN
NFKT
RSKP
RFVT
PIPI
SQAS
ERWR
DMMR
DFLL
AIKF
LHHN
WGHS
RCSQ
RHVT
REKT
RIKN
RPKT
RHKD
HNER
YSVR
NNAI
ECLL
LKEG
QPAT
QAAH
QLAH
QSAP
QSAN
DLIW
GYPG
MTVA
ELQY
NMPC
YMLA
PNNH
STTR
GQTC
PTRL
ITAS
QHAD
HTGM
DSKV
QPFS
QPAS
LCKS
STRH
SLSS
AMPP
HDRS
NECS
AAGK
QPEY
QCAQ
QRFD
QCAM
QCAC
QSIQ
KPVS
YYMR
RFQM
GDHK
LAMD
SSIR
QCAN
RKKP
RKYY
RKKD
RKDY
RKVN
RKVY
RKVD
HLAI
KRLI
TRHK
TTRF
RAYA
ISTD
AALA
TDSY
AIFT
PYDR
VNLC
PDQF

one-hybrid fitness for binding NBS DNA, 0.221:
QAGA
RMFS

one-hybrid fitness for binding NBS DNA, 0.386:
QIRA

one-hybrid fitness for binding NBS DNA, 0.646:
RRKN

one-hybrid fitness for binding NBS DNA, 0.252:
RKKN

one-hybrid fitness for binding NBS DNA, 0.356:
QSAS

one-hybrid fitness for binding NBS DNA, 0.366:
RKRY
